# The campaign covered roughly 1,300 compounds. About 330 (25%) were called active. The list is a sample of the results. Measured potencies and affinities stand elsewhere. Values without a mark were called inactive. The rule behind the calls is not given here.
# Experiment: MALME3 melanoma cell viability loss, dose response, orthogonal assay for MITF inhibitor project, CellTiter-Glo, cherry-picked (AID 493191)
# Details: CellTiter-Glo luminescence, 24 h; series mostly up to 35 µM; activity change, negative = inhibition: at the top concentration
row,Structure (SMILES),"activity change, negative = inhibition [%]"
1,Cc1cc(C(=O)O/N=C(\N)c2ccncc2)ccc1[N+](=O)[O-],8.51
2,Cc1c(NC(=O)C(C)OC(=O)c2ccc([N+](=O)[O-])s2)c(=O)n(-c2ccccc2)n1C (stereo unspecified),-11
3,CCCCOc1ccc(-c2ncc([N+](=O)[O-])cn2)cc1,4.96
4,CC(C)(C)N=Cc1cc(-c2ccccc2)sc1O,9.96
5,O=C(N/N=C/c1ccc([N+](=O)[O-])o1)c1sc2ccccc2c1Cl,-55.5
6,C(#Cc1ccccc1)C[N+]1(CC#Cc2cccc3ccccc23)CCCC1,-16.4
7,CSCCNC(=O)c1ccc2nc(Cc3ccccc3F)oc2c1,4.87
8,O=C(CSC(=S)N1CCCCC1)c1c(F)cccc1F,-9.52
9,CN(Cc1ccccc1)C1=CC(=[N+]2CCCCC2)CC(C)(C)C1,-35.5
10,CCOc1cccc(C(=O)NC2=NCCS2)c1,-7.89
11,CCOC(=O)N1CCC(NC(=O)C2CCCN(Cc3nc(-c4cccc(C)c4)oc3C)C2)CC1 (stereo unspecified),-2.51
12,[2H]C(CCOS(N)(=O)=O)c1ccc(C(C)(C)C)cc1 (stereo unspecified),-5.5
13,N/C(=N\OC(=O)c1ccc([N+](=O)[O-])cc1)c1ccc(Br)cc1,8.18
14,COc1cc(/C=C/C(=O)N2CCC=CC2=O)cc(OC)c1OC,-34.7
15,c1ccc(C[n+]2cccc3c4ccccc4ccc32)cc1,-16.9
16,CCCCN(CC)CCCNC(=O)c1cc2c(=O)n(CC)c3ccccc3c2s1,-37.7

row,Structure (SMILES),"activity change, negative = inhibition [%]"
1,CC1(C)CC(=O)C=C(NC2=CC3OC(c4ccccc4)OCC3OC2=O)C1 (stereo unspecified),-3.65
2,C(=N\Nc1cc(N2CCCCC2)ncn1)/c1ccco1,9.75
3,Clc1ccc(-c2nc(-c3ccncc3)no2)c(Cl)c1,-4.41
4,O=C(Cc1cccs1)NCc1ccc(Cl)cc1Cl,4.52
5,CC(C)n1cc(/C=C/c2cc[n+](C)cc2)c2ccccc21,-22.1
6,O=C(Nc1nc(-c2ccccn2)cs1)c1ccc(F)c(S(=O)(=O)N2CCOCC2)c1,-20.2
7,Cc1ccc(-c2cn3cc(C)ccc3n2)cc1,-20.9
8,O=C(CSc1ccccn1)c1ccc2c(c1)OCO2,7.19
9,COc1cccc(NC(=O)c2cc3c(=O)n4ccccc4nc3n(CC(C)C)c2=N)c1,1.34
10,CCOC(=O)N1C(=O)[C@](CC)(c2ccccc2)N1C(=O)OCC,-32.8
11,CCOC(=O)c1cn2nc(Oc3ccccc3)ccc2n1,7.09
12,C/C(=N\Nc1cc(N2CCOCC2)ncn1)c1ccccc1,5.95
13,CC1(C)Cc2c(sc(NC(=O)Nc3ccccc3)c2C(N)=O)CO1,-17
14,O=S(=O)(c1ccc(Cl)cc1)N1CCN(Cc2ccc(O)c3ncccc23)CC1,-27.6
15,Cc1ccc(C)c(S(=O)(=O)N2CCN(Cc3ccc(O)c4ncccc34)CC2)c1,-29.3

# — PubChem BioAssay AID493191 (Broad Institute, 2011)
